Among the test systems are MOLT-4 leukemia; SR leukemia; RPMI-8226 leukemia; OVCAR-8 ovarian; OVCAR-5 ovarian; OVCAR-4 ovarian; SK-OV-3 ovarian; IGROV1 ovarian; OVCAR-3 ovarian; HS 578T breast; NCI/ADR-RES ovarian; T-47D breast; BT-549 breast; MDA-MB-435 melanoma; SW-620 colon; MCF7 breast; HCT-116 colon; HCC-2998 colon; KM12 colon.
Holding throughout (experiment): NCI-60 one-dose screen, 48 h (100 = growth as untreated, 0 = no growth, -100 = all killed)
Conditions in all cases: 10 µM unless noted

The panel holds about 83,000 compounds, 20% with a hit somewhere; the sample as a whole holds those more often.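 Assay: single dose, 48 h. Readout: percent growth (0 = no net growth; negative = cell death). Active: <10.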 A number with no mark means an inactive call. The source made the active and inactive calls.

Regarding `Cc1ccc(C(=O)NCCCOc2ccc(N)cc2Cl)cc1S(=O)(=O)F`, the growth in the experiment on MOLT-4 leukemia is 79.7%; in the experiment on SR leukemia, 87.9%; in the experiment with RPMI-8226 leukemia, 85.6%; with OVCAR-8 ovarian it was 101%; with OVCAR-5 ovarian it was 102%; with OVCAR-4 ovarian it was 97.5%. Further, the growth in the experiment with SK-OV-3 ovarian is 82.1%; with IGROV1 ovarian it was 95.5%; with OVCAR-3 ovarian, 98.8%; with HS 578T breast, 98%; in the experiment with NCI/ADR-RES ovarian, 103%; in the experiment with T-47D breast, 81.9%. Also, the growth is 98% in the experiment with BT-549 breast; 90.9% in the experiment with MDA-MB-435 melanoma; 104% in the experiment with SW-620 colon; 103% with MCF7 breast; 98.9% in the experiment on HCT-116 colon; 106% in the experiment with HCC-2998 colon. For the same compound, the growth with KM12 colon was 90.8%.
Regarding `CC(=O)[C@H]1CC[C@H]2[C@@H]3CC[C@H]4C[C@H](N)CC[C@]4(C)[C@H]3CC[C@]12C`, the growth in the experiment with MOLT-4 leukemia is 61.7%; with SR leukemia, 32.3%; in the experiment on RPMI-8226 leukemia, 58.9%; in the experiment with OVCAR-8 ovarian, 90%; in the experiment with OVCAR-5 ovarian it was 82.7%; in the experiment on OVCAR-4 ovarian, 84.1%. In addition, the growth in the experiment on SK-OV-3 ovarian was 109%; in the experiment with IGROV1 ovarian, 81.6%; in the experiment with OVCAR-3 ovarian it was 74.5%; with HS 578T breast, 82%; with NCI/ADR-RES ovarian it was 89.4%; in the experiment on T-47D breast, 91%. The growth in the experiment with BT-549 breast is 70.5%; in the experiment on MDA-MB-435 melanoma, 65.1%; with SW-620 colon it was 72.2%; in the experiment with MCF7 breast, 70.6%; with HCT-116 colon, 40.6%; with HCC-2998 colon, 92.8%. For the same compound, in the experiment on KM12 colon, the growth was 80.2%.
With `CN[C@@]1(c2ccccc2Cl)CCCC[C@@H]1NCC1CCCO1` (some centres not stated), the growth in the experiment with MOLT-4 leukemia was 111%; in the experiment with SR leukemia, 95.2%; with RPMI-8226 leukemia, 104%; in the experiment with OVCAR-8 ovarian, 102%; in the experiment with OVCAR-5 ovarian, 97.4%; in the experiment on OVCAR-4 ovarian, 93.8%. The growth with SK-OV-3 ovarian was 111%; with IGROV1 ovarian, 102%; in the experiment with OVCAR-3 ovarian, 116%; in the experiment on HS 578T breast, 96.3%; with NCI/ADR-RES ovarian, 101%; in the experiment with T-47D breast, 93%. Further, the growth is 102% in the experiment with BT-549 breast; 102% with MDA-MB-435 melanoma; 102% in the experiment on SW-620 colon; 98.6% in the experiment with MCF7 breast; 105% in the experiment on HCT-116 colon; 101% in the experiment on HCC-2998 colon. Also, the growth with KM12 colon is 108%.
As to `COc1ccc(C(=O)c2cc(OC)c(OC)c(OC)c2)cc1OC(C)=O`, the growth is 13.9% in the experiment on MOLT-4 leukemia; 11.9% in the experiment on SR leukemia; 20.4% in the experiment on RPMI-8226 leukemia; 15.6% in the experiment on OVCAR-8 ovarian; 57.9% in the experiment with OVCAR-5 ovarian; 57.7% in the experiment on OVCAR-4 ovarian. For the same compound, the growth in the experiment with SK-OV-3 ovarian was 24.2%; in the experiment on IGROV1 ovarian, 25.6%; in the experiment on OVCAR-3 ovarian it was 5.13% (active); in the experiment with HS 578T breast, 44.3%; in the experiment on NCI/ADR-RES ovarian it was 7.97% (active); in the experiment on T-47D breast, 55.2%. The growth was 8.56% (active) in the experiment on BT-549 breast; -16.3% (active) in the experiment with MDA-MB-435 melanoma; 25.1% in the experiment with SW-620 colon; 15.7% in the experiment with MCF7 breast; 6.24% (active) with HCT-116 colon; 25.5% in the experiment with HCC-2998 colon. Besides, the growth with KM12 colon was 11.2%.
For the compound `CC(=O)O[C@H](C[C@H](C(C)C)N(C)C(=O)[C@@H](NC(=O)[C@H]1CCCCN1C)C(C)(C)C)c1nc(C(=O)N[C@@H](Cc2ccccc2)C[C@H](C)C(=O)O)cs1`, the growth in the experiment with MOLT-4 leukemia is 6.26% (active); with SR leukemia, 2.59% (active); with RPMI-8226 leukemia, 16.8%; in the experiment with OVCAR-8 ovarian it was 8.74% (active); with OVCAR-5 ovarian it was 32%; with OVCAR-4 ovarian, 41.6%. Further, the growth with SK-OV-3 ovarian is 28.6%; with IGROV1 ovarian, 18.9%; in the experiment with OVCAR-3 ovarian, -14.6% (active); in the experiment on HS 578T breast it was 16.7%; in the experiment with NCI/ADR-RES ovarian it was 12.3%; in the experiment on T-47D breast, 45.6%. For the same compound, the growth with BT-549 breast was -23.6% (active); in the experiment with MDA-MB-435 melanoma it was -47% (active); with SW-620 colon, 24.5%; in the experiment with MCF7 breast it was 16.4%; with HCT-116 colon, 0.775% (active); with HCC-2998 colon, 8.37% (active). Also, the growth in the experiment with KM12 colon was 6.93% (active).
As to `CC(=O)OC[C@]1(C)C=C2C(=O)[C@](C)(O)C3(CC3)C(C)=C2[C@H]1OC(=O)N(C)CCN(C)C(=O)OC(C)(C)C`, the growth was 10.5% with MOLT-4 leukemia; 14% with SR leukemia; 32.9% with RPMI-8226 leukemia; -12% (active) in the experiment on OVCAR-8 ovarian; 3.2% (active) in the experiment with OVCAR-5 ovarian; -2.23% (active) in the experiment on OVCAR-4 ovarian. Also, the growth in the experiment on SK-OV-3 ovarian was 1.41% (active); in the experiment on IGROV1 ovarian it was 1.75% (active); in the experiment with OVCAR-3 ovarian it was -8.01% (active); in the experiment with HS 578T breast, 17.5%; with NCI/ADR-RES ovarian, -2.04% (active); with T-47D breast it was 8.4% (active). Also, the growth with BT-549 breast is -32.8% (active); in the experiment on MDA-MB-435 melanoma, -47% (active); in the experiment on SW-620 colon, 10.4%; with MCF7 breast it was 2.67% (active); in the experiment with HCT-116 colon, 3.86% (active); in the experiment with HCC-2998 colon it was 6.65% (active). Besides, in the experiment on KM12 colon, the growth was 13%.
With `Fc1ccc2c(c1)c(-c1nc(-c3c[nH]c4ncccc34)cs1)cn2CCN1CCOCC1`, the growth in the experiment on MOLT-4 leukemia is 35.4%; with SR leukemia, 39.7%; with RPMI-8226 leukemia, 29%; in the experiment on OVCAR-8 ovarian, 33.5%; in the experiment with OVCAR-5 ovarian, 89.8%; in the experiment on OVCAR-4 ovarian, 44.7%. Moreover, the growth in the experiment with SK-OV-3 ovarian is 87.2%; with IGROV1 ovarian it was 21.5%; in the experiment on OVCAR-3 ovarian it was 59.5%; with HS 578T breast, 53.8%; with NCI/ADR-RES ovarian, 33.6%; with T-47D breast, 7.41% (active). The growth in the experiment with BT-549 breast is 49.6%; with MDA-MB-435 melanoma it was 21.5%; in the experiment on SW-620 colon, 62.9%; in the experiment with MCF7 breast it was 29.7%; in the experiment on HCT-116 colon, 52.6%; in the experiment with HCC-2998 colon it was 92.9%. Moreover, the growth with KM12 colon is 32.2%.
In the case of `OCCNC(Cc1ccccc1)c1ccc2c(c1)OCO2` (configuration not stated), the growth was 82.6% in the experiment on MOLT-4 leukemia; 99.1% with SR leukemia; 102% in the experiment with RPMI-8226 leukemia; 98.7% in the experiment with OVCAR-8 ovarian; 105% with OVCAR-5 ovarian; 117% with OVCAR-4 ovarian. For the same compound, the growth in the experiment on SK-OV-3 ovarian was 74.7%; in the experiment with IGROV1 ovarian it was 107%; in the experiment with OVCAR-3 ovarian it was 100%; in the experiment on HS 578T breast, 103%; in the experiment with NCI/ADR-RES ovarian, 102%; in the experiment on T-47D breast it was 60%. Further, the growth with BT-549 breast was 81.2%; with MDA-MB-435 melanoma, 108%; with SW-620 colon, 109%; in the experiment with MCF7 breast, 92.9%; with HCT-116 colon, 86.3%; with HCC-2998 colon, 99.3%. The growth in the experiment on KM12 colon is 101%.

Source of the values: PubChem BioAssay (NCI).
